# Results as given in the supplement of paper PMC6555819.
# How the values were obtained:
# Assay in all cases: PBM binding z-score (relative to random genomic background probes); higher = stronger binding; sequences stand for … in GC…GCGATTGACAGCGTAGAATGAAGG
# [1] = system: FXR:RXRa (NR concentration 270 nM, RXRa partner concentration 90 nM)
# How it was run: (§1)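 Random background probes are the reference for binding z-scores. These scores derive from regression-normalized fluorescence on custom Agilent 4×180K protein-binding microarrays incubated 1 h with ligand-free nuclear receptor dimers. Binding was detected with antibodies against each partner (one per run).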
# [2] = system: LXRa:RXRa (NR concentration 270 nM, RXRa partner concentration 90 nM)
# How it was run: as §1
# [3] = system: LXRa homodimer (NR concentration 270 nM)
# How it was run: as §1
# [4] = system: LXRb:RXRa (NR concentration 270 nM, RXRa partner concentration 90 nM)
# How it was run: as §1
# [5] = system: LXRb homodimer (NR concentration 270 nM)
# How it was run: as §1
# [6] = system: PPARa:RXRa (NR concentration 270 nM, RXRa partner concentration 90 nM)
# How it was run: as §1
# [7] = system: PPARg:RXRa (NR concentration 180 nM, RXRa partner concentration 90 nM)
# How it was run: as §1
# [8] = system: PPARg:RXRa 270nM:90nM, anti-RXR (NR concentration 270 nM, RXRa partner concentration 90 nM)
# How it was run: as §1
# [9] = system: PPARg:RXRa 30nM:10nM, anti-RXR (NR concentration 30 nM, RXRa partner concentration 10 nM)
# How it was run: as §1
# [10] = system: PPARg:RXRa 90nM:30nM, anti-RXR (NR concentration 90 nM, RXRa partner concentration 30 nM)
# How it was run: as §1
Sequence,PBM binding z-score [1],PBM binding z-score [2],PBM binding z-score [3],PBM binding z-score [4],PBM binding z-score [5],PBM binding z-score [6],PBM binding z-score [7],PBM binding z-score [8],PBM binding z-score [9],PBM binding z-score [10]
CAAACTAGGTAACAGAGGTCAAAGTCCGTGCGTA,5.29,6.1,7.34,5.38,1.74,5.84,6.67,6.35,3.97,5.74
CCTAGCAGGCCAATCTGGGTCACTCGAGGCTTGA,-0.0192,1.35,-0.447,0.667,-1,2.98,1.69,1.96,0.0407,1.13
GCTCGGAGGACAAGGTCAGAGCGTTGTCCGTAGA,2.18,1.74,-0.229,1.46,-0.608,2.61,0.378,1.37,-0.49,0.635
GGAACGAGGGCAAGTAGATAGCAGAGTTTGATGG,0.456,0.278,-0.397,-0.016,-0.00645,1.36,1.21,0.904,0.0838,0.493
AGCATGAGGTTATTAAGATCAGGGAATTGCGGTC,1.6,1.5,0.191,1.14,-0.175,2.03,0.647,1.13,0.242,0.454
CTAACTAGGTCATCCAGGACAGTGAATACATTGA,4.13,3.08,1.1,2.34,0.444,5.16,8.66,7.07,4.48,7.08
TCGAGTAGGTTACCAACGGGGCATTCAGCTTTCT,0.106,1.75,-0.787,0.579,-1.13,1.15,0.374,1.13,1.03,0.692
CCGAGTAGGTTATCGGGCATTCAGGCAACGGTGA,0.12,0.322,0.154,-0.0205,-0.739,1.32,1.8,2.7,0.915,1.54
TAGCCTAGGTCAGATCGGGCCAGCATACGCTATA,2.37,0.982,-0.589,0.386,-0.807,1.52,0.739,0.901,-0.0521,0.135
CCAGACAAGTGAGAAGGTAACTCAGCCTCGATTA,-0.1,0.185,0.265,0.312,0.105,-0.0657,0.295,-0.204,-0.274,-0.419
CCAGACAGGTGAAAGGTAACTCAGTCTGGTACGC,0.692,0.861,-0.121,1.01,-0.274,3.53,6.06,5.9,4.26,6.73
ACTAGTTGGTCAGCAGAGGTCACACACAATTCGG,4.13,4.71,4.06,4.34,1.39,4.7,3.33,3.79,1.16,3.11
CAAACTAGGTCAAAGGTAAAAGTCGAGCCAACCA,5.4,4.12,0.676,3.51,0.646,6.67,13,10.3,12.5,12.1
ATATGTAAGTTAAGGGTCATTCAGGTTGGTTCGC,4.42,4.64,3.27,4.11,1.56,5.03,6.82,7.16,6.71,7.81
ACTAGCAGGCCAAGCTTGGGTCACTCAAACAAAG,-0.0796,0.111,-0.692,0.455,-0.932,1.22,0.00964,0.21,-0.684,-0.194
CCTTACGGTTCACTCCAGGTTATAGCATCGGAGT,2.82,6.46,2.54,3.58,0.998,2.21,0.562,0.77,0.224,0.483
CGTCAAAGTTCAACTAAGGTAAAGTAAAGCACGC,6.88,6.38,3.13,4.16,2.1,5.3,4.8,5.57,2.59,4.36
CCTAGCAGGCCAATCTGGCTCACTCAAGGCTTGA,-0.716,-0.911,-0.459,-0.999,-0.737,-0.434,-0.54,-0.642,-0.916,-1.12
TCTATTAATTGAAGGGCAACCGACGAGTCCGTTT,0.489,1,1.77,0.808,0.497,1.16,0.0188,1.99,3.93,2.74
TCTTCTAGATCAAAGGTTAAGAAAGCCGAAGCCT,1.43,1.87,-0.049,2.13,0.536,4.9,7.46,8.19,8.13,8.51
ACTTACGGGTCAACGAGGTTATATCACGCGTATA,6.93,5.07,1.5,4.54,1.09,5.82,5.28,4.92,2.11,3.79
TCTTGTAGATCAGCAGGCTAAGAAAGCTGGCCAA,-0.304,-0.495,-0.573,-0.216,-0.933,0.0616,-0.735,0.857,2.22,1.47
CTACCAAGGTGAAGAAGGTCGTTGATTACTATTC,0.613,0.547,0.132,1.33,-0.664,1.95,0.281,0.572,-0.116,0.36
TAGCCTAGGTCATGCGTGCCAGTATAGTGTCGGC,4.03,3.31,0.471,1.75,-0.0531,3.69,2.33,2.39,0.347,1.23
